# According to paper PMC6664820, “Novel natural and synthetic inhibitors of solute carriers SGLT1 and SGLT2” (Pharmacology Research & Perspectives, 2019):
# Screen size: about 1,900 compounds; about 40 (2%) showed an effect of 50% or more. Only a selection was taken, and strong results are over-represented in it overall.
# Molecular target: human SGLT1 (hSGLT1) (human, UniProt P13866)
# Assay: primary screen, percent of control activity; higher = less effect of the substance
# Parameters: single well
# Settings: 50 µM
# Experimental: Two days before the assay, CHO‐wild type and CHO‐hSGLT1 cells were seeded in maintenance medium at 25 000 cells/well in clear‐bottom black 96‐well cell culture plates. Before the assay, cells were washed 3 times with 150 μL/well D‐glucose free DMEM with 0.3% (w/v) BSA. Library compounds at 50 μmol/L (singlicate) prepared in D‐glucose free DMEM with 160 μmol/L 1‐NBD‐glucose and 0.3% (w/v) BSA and negative controls (triplicate) were added at 100 μL/well and placed in a humidified incubator at 37°C with 5% CO2 for 90 minutes. Next, cells were washed 3 times with DMEM with 0.3% (w/v) BSA (150 μL/well). Care was taken to remove all medium after the last wash. Finally, 1‐NBD‐glucose was extracted from the cells by adding 10 μL/well isopropanol and orbital shaking for 5 minutes at 600 rpm, followed by incubation in the dark for 30 minutes. Fluorescence was measured on a Tecan Infinite M200 Microplate Reader (Tecan, Männedorf, Switzerland) with excitation at 445 nm and emission at 525 nm. The amount of 1‐NBD‐glucose taken up by the CHO‐wild type or CHO‐hSGLT1 cells in the presence or absence of test compounds was interpolated from 1‐NBD‐glucose calibration standards. The background uptake by CHO‐wild type was subtracted from the uptake by CHO‐hSGLT1. Background corrected uptake with test compound was expressed as a percentage of corrected uptake without test compound.
# Chain of human SGLT1 (hSGLT1) (P13866 whole entry, looked up): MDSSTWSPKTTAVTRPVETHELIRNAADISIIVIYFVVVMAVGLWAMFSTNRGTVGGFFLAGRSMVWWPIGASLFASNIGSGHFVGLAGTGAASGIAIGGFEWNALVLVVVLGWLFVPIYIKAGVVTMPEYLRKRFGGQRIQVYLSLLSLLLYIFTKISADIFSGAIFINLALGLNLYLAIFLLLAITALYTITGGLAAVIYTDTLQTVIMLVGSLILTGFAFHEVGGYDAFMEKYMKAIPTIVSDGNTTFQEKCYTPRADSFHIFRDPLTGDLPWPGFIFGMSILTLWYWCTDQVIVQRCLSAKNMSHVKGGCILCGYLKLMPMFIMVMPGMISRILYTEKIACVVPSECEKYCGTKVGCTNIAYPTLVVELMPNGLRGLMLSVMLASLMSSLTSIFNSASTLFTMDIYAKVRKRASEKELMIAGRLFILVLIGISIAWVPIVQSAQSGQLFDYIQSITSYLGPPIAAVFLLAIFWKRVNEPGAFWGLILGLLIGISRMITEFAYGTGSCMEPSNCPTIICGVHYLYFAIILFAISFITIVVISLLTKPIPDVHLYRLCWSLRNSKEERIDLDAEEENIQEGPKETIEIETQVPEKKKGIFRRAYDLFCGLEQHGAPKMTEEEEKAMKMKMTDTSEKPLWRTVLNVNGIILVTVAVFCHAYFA
row,SMILES,NORMALIZED SGLT1 ACTIVITY (%)
1,Cc1cccc(C)c1NC(=O)C1CCCCN1C.Cl (centres unmarked),83%
2,COc1ccc2ccc(=O)oc2c1,130%
3,CC(=O)O[C@@H]1CC2C(C)(C)CCC(=O)[C@]2(C)C2CC[C@@]3(C)[C@H](c4ccoc4)OC(=O)C4OC43[C@@]21C (some centres unmarked),126%
4,CC(CN(C)C)CN1c2ccccc2Sc2ccccc21.O=C(O)C(O)C(O)C(=O)O (centres unmarked),45%
5,Cl.Nc1c(Br)cc(Br)cc1CNC1CCC(O)CC1 (centres unmarked),99%
6,Oc1c(Cl)c(Cl)c(Cl)c(Cl)c1Cl,622%
7,C[C@@H]1CC[C@@]2(NC1)O[C@H]1C[C@H]3C4CC=C5C[C@@H](O)CC[C@]5(C)C4CC[C@]3(C)C1[C@@H]2C (some centres unmarked),109%
8,CCCCCCCCCc1ccc(O)cc1,107%
9,C[C@H]1O[C@@H](O[C@H]2[C@@H](O)C[C@H](O[C@H]3[C@@H](O)C[C@H](O[C@H]4CC[C@@]5(C)[C@H](CC[C@@H]6[C@@H]5CC[C@]5(C)[C@@H](C7=CC(=O)OC7)CC[C@]65O)C4)O[C@@H]3C)O[C@@H]2C)C[C@H](O)[C@@H]1O,111%
10,COC(=O)c1c(OC)cc2c(c1C)Oc1c(Cl)c(O)c(Cl)c(C)c1C(=O)O2,520%
11,CC1(C)Oc2ccc3ccc(=O)oc3c2CC1O (centres unmarked),159%
12,C[C@@H]1C(=O)O[C@H]2[C@H]1CC[C@@]1(C)C=CC(=O)[C@@]3(C)O[C@@]213,96%
13,COC(=O)[C@@]1(C)CCC[C@]2(C)c3ccc(O)c(C(C)C)c3CCC12 (some centres unmarked),138%
14,COC(=O)CC1C(C)(C)C(OC(C)=O)[C@@H]2[C@@H](OC(C)=O)[C@]34O[C@@]2(O)[C@]1(C)C3CC[C@]1(C)C4=CC(=O)O[C@H]1c1ccoc1 (some centres unmarked),94%
15,CC[C@H](C)[C@H](N)C(=O)N1CCC[C@H]1C(=O)N[C@H](C(=O)O)[C@@H](C)CC,98%
16,C=C[C@H]1CN2CC[C@H]1C[C@H]2[C@H](O)c1ccnc2ccccc12,77%
17,CN1CCN(CCCN2c3ccccc3Sc3ccc(C(F)(F)F)cc32)CC1.Cl.Cl,61%
18,C1CCC(C(CC2CCCCN2)C2CCCCC2)CC1.O=C(O)/C=C\C(=O)O (centres unmarked),1%
19,CC(=O)Oc1ccc(/C=C/c2cc(OC(C)=O)cc(OC(C)=O)c2)cc1,222%
20,CC1(C)S[C@@H]2[C@H](NC(=O)Cc3ccccc3)C(=O)N2[C@H]1C(=O)[O-].[K+],115%
21,COc1ccc(-c2cc(=O)c3c(O)cc(O[C@H]4O[C@H](CO[C@@H]5O[C@@H](C)[C@H](O)[C@@H](O)[C@H]5O)[C@@H](O)[C@H](O)[C@H]4O)cc3o2)cc1,121%
22,CC(NCCC(c1ccccc1)c1ccccc1)c1ccccc1.Cl (centres unmarked),48%
23,COc1ccc(C[C@H](N)C(=O)N[C@@H]2[C@@H](CO)OC(n3cnc4c(N(C)C)ncnc43)[C@@H]2O)cc1.Cl.Cl (some centres unmarked),116%
24,COc1cc(/C=C/C(=O)O)ccc1O,147%
25,Cc1cccc(CN2CCN(C(c3ccccc3)c3ccc(Cl)cc3)CC2)c1.Cl.Cl (centres unmarked),133%

row,SMILES,NORMALIZED SGLT1 ACTIVITY (%)
1,CCCCCNC(=N)N/N=C/c1c[nH]c2ccc(OC)cc12.O=C(O)/C=C\C(=O)O,141%
2,Clc1ccc(C(c2ccc(Cl)cc2)C(Cl)(Cl)Cl)cc1,86%
3,CO[C@@]1(NC(=O)C(C(=O)[O-])c2ccc(O)cc2)C(=O)N2C(C(=O)[O-])=C(CSc3nnnn3C)CO[C@@H]21.[Na+].[Na+] (some centres unmarked),97%
4,CC(=O)Nc1ccccc1,112%
5,C[C@@H]1[C@H]2[C@H](O[C@@H]3O[C@H](CO)[C@@H](O)[C@H](O)[C@H]3O)OC=C(C(=O)O)[C@H]2C[C@@H]1O,123%
6,CCOP(=S)(OCC)Oc1nc(Cl)c(Cl)cc1Cl,35%
7,C[C@]12CCC(=O)C=C1CCC1C2CC[C@@]2(C)C1CC[C@@H]2O (some centres unmarked),98%
8,COC(=O)C1[C@H]2C[C@H]3c4[nH]c5ccccc5c4CCN3C[C@@H]2CC[C@@H]1O.Cl (some centres unmarked),120%
9,O=C(O)c1cc(O)c(=O)c2c(O)c(O)ccc2c1,141%
10,COc1ccc2cc([C@H](C)CO)ccc2c1,111%
11,CCCn1c(=O)c2nc(C3CCCC3)[nH]c2n(CCC)c1=O,180%
12,Oc1ccc(Cl)cc1Cc1cc(Cl)ccc1O,590%
13,CC1=C(/C=C/C(C)=C/C=C/C(C)=C/C=C/C=C(C)/C=C/C=C(C)/C=C/C(=O)[C@]2(C)C[C@@H](O)CC2(C)C)C(C)(C)C[C@H](O)C1,103%
14,Oc1c(Br)cc(Br)c2cccnc12,50%
15,CNC(=O)O/N=C(/C)SC,76%
16,O=C(Cn1ccnc1[N+](=O)[O-])NCCO,119%
17,CCN(CC)C(C)CN1c2ccccc2Sc2ccccc21.Cl (centres unmarked),46%
18,CCC(C)(C)C(=O)O[C@H]1C[C@@H](C)C=C2C=C[C@H](C)[C@H](CC[C@@H]3C[C@@H](O)CC(=O)O3)[C@H]21,96%
19,COC(=O)Nc1nc2ccc(S(=O)c3ccccc3)cc2[nH]1 (centres unmarked),125%
20,CN(C)c1ccc(C(=C2C=CC(=[N+](C)C)C=C2)c2ccc(N(C)C)cc2)cc1.[Cl-],43%
21,Cl.N=C(N)NC(=N)Nc1ccccc1,136%
22,COc1ccc2[nH]cc(CCN)c2c1.Cl,120%
23,CC(C)=CCCC1(C)C=Cc2c(O)c3c(c(CC=C(C)C)c2O1)OC12C(=CCCC1C(C)(C)O[C@@]2(C/C=C(\C)C(=O)O)C(=O)O)C3=O (some centres unmarked),39%
24,CCCCCc1c2c(cc(O)c1C(=O)O)OC(=O)c1c(cc(OC)cc1C(=O)CCCC)O2,152%
25,CC(=O)O[C@H]1CC[C@@]2(C)C(CC[C@]3(C)C2C(=O)C=C2C4[C@@H](C)[C@H](C)CC[C@]4(C(=O)O)CC[C@]23C)C1(C)C (some centres unmarked),37%
